# Experimental data from the supplement of paper PMC8728848.
# The sample as a whole holds a higher share of the strongest signals than the screen did.
# B1: RfpC (Mycobacterium tuberculosum), O07747 (protein)
# chain: MHHHHHHSSGRENLYFQGHMASKSAMAAGLVTASMSLSTAVAHAGPSPNWDAVAQCESGGNWAANTGNGKYGGLQFKPATWAAFGGVGNPAAASREQQIAVANRVLAEQGLDAWPTCGAASGLPIALWSKPAQGIKGS
# How the values were obtained:
# Assay in all cases: glycan array binding signal (z-score within array); higher = stronger binding
# Conditions in all cases: glycan notation: IUPAC condensed, linker removed
# [1] = molecular target: Fuc(a1-2)Gal(b1-3)GlcNAc(b1-3)Gal(b1-4)Glc
# Summary of the method: (§1)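 The Consortium for Functional Glycomics database supplied 3228 glycan arrays, of which those lacking an available protein sequence were dropped. The binding signal, a within-array Z-score, was averaged across arrays of the same protein sequence and across linkers. Negative scores can be read as non-binding.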
# Fuc(a1-4)GlcNAc = molecular target: Fuc(a1-4)GlcNAc
# Summary of the method: as §1
# [2] = molecular target: Gal(b1-4)GalNAc(b1-3)[Fuc(a1-2)]Gal(b1-4)GlcNAc
# Summary of the method: as §1
# Gal(b1-4)Glc = molecular target: Gal(b1-4)Glc
# Summary of the method: as §1
# Gal(b1-4)Glc6S = molecular target: Gal(b1-4)Glc6S
# Summary of the method: as §1
# [3] = molecular target: Gal(b1-4)GlcNAc(b1-3)Gal(b1-4)[Fuc(a1-3)]GlcNAc(b1-3)Gal(b1-4)[Fuc(a1-3)]GlcNAc
# Summary of the method: as §1
# [4] = molecular target: Gal(b1-4)GlcNAc(b1-6)GalNAc
# Summary of the method: as §1
# Gal4S(b1-4)GlcNAc = molecular target: Gal4S(b1-4)GlcNAc
# Summary of the method: as §1
# [5] = molecular target: GalNAc(b1-3)Gal(a1-4)Gal(b1-4)GlcNAc
# Summary of the method: as §1
# GlcNAc(b1-3)Gal = molecular target: GlcNAc(b1-3)Gal
# Summary of the method: as §1
# Kdn(a2-3)Gal(b1-4)GlcNAc = molecular target: Kdn(a2-3)Gal(b1-4)GlcNAc
# Summary of the method: as §1
# [6] = molecular target: Man(a1-2)Man(a1-2)Man(a1-3)Man
# Summary of the method: as §1
# [7] = molecular target: Man(a1-2)Man(a1-3)[Man(a1-2)Man(a1-6)]Man(a1-6)[Man(a1-2)Man(a1-2)Man(a1-3)]Man(b1-4)GlcNAc(b1-4)GlcNAc
# Summary of the method: as §1
# Man(a1-6)Man = molecular target: Man(a1-6)Man
# Summary of the method: as §1
# Neu5Ac(a2-3)Gal = molecular target: Neu5Ac(a2-3)Gal
# Summary of the method: as §1
# [8] = molecular target: Neu5Ac(a2-3)Gal(b1-3)GalNAc(b1-4)[Neu5Ac(a2-3)]Gal(b1-4)Glc
# Summary of the method: as §1
# [9] = molecular target: Neu5Ac(a2-3)Gal(b1-4)[Fuc(a1-3)]GlcNAc(b1-3)Gal(b1-4)[Fuc(a1-3)]GlcNAc(b1-3)Gal(b1-4)[Fuc(a1-3)]GlcNAc
# Summary of the method: as §1
# [10] = molecular target: Neu5Ac(a2-3)[Neu5Ac(a2-6)]GalNAc
# Summary of the method: as §1
# Neu5Ac(a2-6)Gal(b1-4)Glc = molecular target: Neu5Ac(a2-6)Gal(b1-4)Glc
# Summary of the method: as §1
# [11] = molecular target: Neu5Ac(a2-6)Gal(b1-4)GlcNAc(b1-2)Man(a1-3)[Gal(b1-4)GlcNAc(b1-2)Man(a1-6)]Man(b1-4)GlcNAc(b1-4)GlcNAc
# Summary of the method: as §1
# Neu5Gc(a2-6)GalNAc = molecular target: Neu5Gc(a2-6)GalNAc
# Summary of the method: as §1
# [12] = molecular target: Neu5Gc(b2-6)Gal(b1-4)GlcNAc
# Summary of the method: as §1
binder,measurement,setting,value
B1,glycan array binding signal (z-score),[1],0.546
same,glycan array binding signal (z-score),Fuc(a1-4)GlcNAc,-1.09
same,glycan array binding signal (z-score),[2],3.48
same,glycan array binding signal (z-score),Gal(b1-4)Glc,-0.11
same,glycan array binding signal (z-score),Gal(b1-4)Glc6S,4.01
same,glycan array binding signal (z-score),[3],-0.25
same,glycan array binding signal (z-score),[4],-0.822
same,glycan array binding signal (z-score),Gal4S(b1-4)GlcNAc,0.815
same,glycan array binding signal (z-score),[5],3.74
same,glycan array binding signal (z-score),GlcNAc(b1-3)Gal,-0.187
same,glycan array binding signal (z-score),Kdn(a2-3)Gal(b1-4)GlcNAc,-0.421
same,glycan array binding signal (z-score),[6],2.92
same,glycan array binding signal (z-score),[7],-0.745
same,glycan array binding signal (z-score),Man(a1-6)Man,-0.622
same,glycan array binding signal (z-score),Neu5Ac(a2-3)Gal,0.641
same,glycan array binding signal (z-score),[8],-0.923
same,glycan array binding signal (z-score),[9],-0.798
same,glycan array binding signal (z-score),[10],0.475
same,glycan array binding signal (z-score),Neu5Ac(a2-6)Gal(b1-4)Glc,0.057
same,glycan array binding signal (z-score),[11],-0.731
same,glycan array binding signal (z-score),Neu5Gc(a2-6)GalNAc,1.8
same,glycan array binding signal (z-score),[12],3.14
